This passage reports potency estimated from few doses results from PMC11062922 (Nature Chemical Biology, 2023).

Holding throughout (set-up): species or system human, MV4-11 + K-562 + COLO205 + SK-N-BE2 + OVCAR-8
One experiment deals with ADCK1. To be noted: read-out: apparent Kd; compound concentrations: 100 nM and 1000 nM (sheet 'Samples'), CATDS: 4.4524563972159897E-2; n = 1.
The subject of a further experiment is ADK. As to conditions: read-out: apparent Kd; compound concentrations: 100 nM and 1000 nM (sheet 'Samples'), CATDS: 4.5787667935106503E-2; n = 1.
The subject of a further experiment is CDK4. As to conditions: read-out: apparent Kd; compound concentrations: 100 nM and 1000 nM (sheet 'Samples'), CATDS: 4.6312693671670499E-2; n = 1.
A further experiment has as its system CSNK1D. To be noted: read-out: apparent Kd, compound concentrations: 100 nM and 1000 nM (sheet 'Samples'), n = 1.
A further experiment concerns CSNK1E. As to conditions: read-out: apparent Kd, compound concentrations: 100 nM and 1000 nM (sheet 'Samples'), n = 1.
For a further experiment, the system named is MAP4K5. As to conditions: read-out: apparent Kd; compound concentrations: 100 nM and 1000 nM (sheet 'Samples'), CATDS: 6.0957264613737197E-2; n = 1.
The test system of another experiment is PRKACA. To be noted: read-out: apparent Kd; compound concentrations: 100 nM and 1000 nM (sheet 'Samples'), CATDS: 6.9210809350161107E-2; n = 1.
The test system of a further experiment is PRKACB. To be noted: read-out: apparent Kd; compound concentrations: 100 nM and 1000 nM (sheet 'Samples'), CATDS: 6.0886440238293899E-2; n = 1.
The test system of another experiment is PRKCD. To be noted: read-out: apparent Kd, compound concentrations: 100 nM and 1000 nM (sheet 'Samples'), n = 1.
The test system of a further experiment is PRKCQ. To be noted: read-out: apparent Kd; compound concentrations: 100 nM and 1000 nM (sheet 'Samples'), CATDS: 0.20872331441348899; n = 1.
The next experiment concerns PRKD2. As to conditions: read-out: apparent Kd, n = 1.
The next experiment has as its system PRKD3. To be noted: read-out: apparent Kd; compound concentrations: 100 nM and 1000 nM (sheet 'Samples'), CATDS: 0.24703755989756301; n = 1.
The subject of a further experiment is RPS6KB1. To be noted: read-out: apparent Kd; compound concentrations: 100 nM and 1000 nM (sheet 'Samples'), CATDS: 6.31408503509263E-2; n = 1.
Another experiment deals with TNIK. To be noted: read-out: apparent Kd, n = 1.
The test system of the next experiment is ACVR1B. As to conditions: read-out: apparent Kd; compound concentrations:100 nM and 1000 nM (sheet 'Samples'); n = 1.
A further experiment deals with MAPK14. As to conditions: read-out: apparent Kd; compound concentrations:100 nM and 1000 nM (sheet 'Samples'); n = 1.
Another experiment relates to MAPKAPK2. As to conditions: read-out: apparent Kd; compound concentrations:100 nM and 1000 nM (sheet 'Samples'); n = 1.
Another experiment concerns GAK. To be noted: read-out: apparent Kd, n = 1.
In the next experiment the test system is NQO2. As to conditions: read-out: apparent Kd; compound concentrations:100 nM and 1000 nM (sheet 'Samples'); n = 1.
A further experiment relates to RIPK2. As to conditions: read-out: apparent Kd; compound concentrations:100 nM and 1000 nM (sheet 'Samples'); n = 1.
Another experiment concerns TGFBR1. To be noted: read-out: apparent Kd; compound concentrations:100 nM and 1000 nM (sheet 'Samples'); n = 1.
A further experiment relates to TGFBR2. To be noted: read-out: apparent Kd; compound concentrations:100 nM and 1000 nM (sheet 'Samples'); n = 1.
A further experiment has as its system ACVR2B. As to conditions: read-out: apparent Kd; compound concentrations: 100 nM and 1000 nM (sheet 'Samples'), CATDS: 4.2186627256430298E-2; n = 1.
The next experiment concerns ADCK3. As to conditions: read-out: apparent Kd; compound concentrations: 100 nM and 1000 nM (sheet 'Samples'), CATDS: 4.2636301284937402E-2; n = 1.
For another experiment, the system named is AKT2. To be noted: read-out: apparent Kd; compound concentrations: 100 nM and 1000 nM (sheet 'Samples'), CATDS: 3.8315298656597697E-2; n = 1.
The next experiment deals with CDC42BPB. To be noted: read-out: apparent Kd; compound concentrations: 100 nM and 1000 nM (sheet 'Samples'), CATDS: 4.17361912468606E-2; n = 1.
The test system of the next experiment is CDC42BPG. As to conditions: read-out: apparent Kd; compound concentrations: 100 nM and 1000 nM (sheet 'Samples'), CATDS: 4.6703461081502903E-2; n = 1.
The next experiment deals with CDK13. As to conditions: read-out: apparent Kd; compound concentrations: 100 nM and 1000 nM (sheet 'Samples'), CATDS: 3.8824736575062302E-2; n = 1.
In another experiment the test system is CDKL5. To be noted: read-out: apparent Kd; compound concentrations: 100 nM and 1000 nM (sheet 'Samples'), CATDS: 4.2225060915193902E-2; n = 1.
A further experiment deals with CIT. To be noted: read-out: apparent Kd; compound concentrations: 100 nM and 1000 nM (sheet 'Samples'), CATDS: 9.7052908053400402E-2; n = 1.
A further experiment concerns CSNK1A1. To be noted: read-out: apparent Kd; compound concentrations: 100 nM and 1000 nM (sheet 'Samples'), CATDS: 4.3314802328408702E-2; n = 1.
Another experiment has as its system MAP3K12. To be noted: read-out: apparent Kd; compound concentrations: 100 nM and 1000 nM (sheet 'Samples'), CATDS: 4.3727049359112501E-2; n = 1.
The next experiment has as its system MAP3K4. As to conditions: read-out: apparent Kd; compound concentrations: 100 nM and 1000 nM (sheet 'Samples'), CATDS: 4.0498159279946502E-2; n = 1.
In another experiment the test system is MTOR. To be noted: read-out: apparent Kd; compound concentrations: 100 nM and 1000 nM (sheet 'Samples'), CATDS: 6.6094429766625107E-2; n = 1.
In the next experiment the test system is PIK3CA. To be noted: read-out: apparent Kd; compound concentrations: 100 nM and 1000 nM (sheet 'Samples'), CATDS: 0.16597567422928799; n = 1.
In the next experiment the test system is ROCK1. As to conditions: read-out: apparent Kd; compound concentrations: 100 nM and 1000 nM (sheet 'Samples'), CATDS: 9.5371648246972293E-2; n = 1.
The test system of a further experiment is ROCK2. As to conditions: read-out: apparent Kd; compound concentrations: 100 nM and 1000 nM (sheet 'Samples'), CATDS: 9.3527332019104195E-2; n = 1.
For a further experiment, the system named is TESK1. To be noted: read-out: apparent Kd; compound concentrations: 100 nM and 1000 nM (sheet 'Samples'), CATDS: 4.6585684962704203E-2; n = 1.
Where [1] appears, read: compound concentrations:100 nM and 1000 nM (sheet 'Samples').

Like-named read-outs stand apart in the source and are kept apart here.

As for `Cc1n[nH]c2ccc(-c3cc(OC[C@@H](N)Cc4c[nH]c5ccccc45)cnc3-c3ccoc3)cc12.Cc1n[nH]c2ccc(-c3cc(OC[C@@H](N)Cc4c[nH]c5ccccc45)cnc3-c3ccoc3)cc12.O=C(O)C(F)(F)F.O=C(O)C(F)(F)F.O=C(O)C(F)(F)F` [GSK562689A], the potency estimated from few doses with ADCK1 is 2150 nM; in the experiment with ADK it was 1830 nM; in the experiment with CDK4, 1720 nM; with CSNK1D (CATDS: 7.6669822847603902E-2), 302 nM; with CSNK1E (CATDS: 6.5483605156218705E-2) it was 464 nM; with MAP4K5 it was 577 nM. The potency estimated from few doses in the experiment with PRKACA was 396 nM; with PRKACB, 579 nM; with PRKCD (CATDS: 6.5587395591723996E-2), 462 nM; in the experiment on PRKCQ, 41.7 nM; in the experiment on PRKD2 (compound concentrations: 100 nM and 1000 nM (sheet 'Samples'), CATDS: 0.17196563894613301) it was 57.2 nM; with PRKD3, 32.3 nM. The potency estimated from few doses in the experiment on RPS6KB1 is 518 nM; with TNIK (compound concentrations: 100 nM and 1000 nM (sheet 'Samples'), CATDS: 0.113919393065207), 123 nM.

In the case of `Nc1nc(-c2cccc(Cl)c2)c(-c2ccc3ncccc3n2)s1` [GW780159X], the potency estimated from few doses is 1.63 nM in the experiment with ACVR1B; 1440 nM in the experiment with MAPK14; 1000 nM in the experiment on MAPKAPK2; 815 nM with PRKD2 (setting [1]); 2040 nM in the experiment with TNIK (setting [1]).

On to `c1ccc(-c2n[nH]cc2-c2ccnc(-c3ccc(OCCn4ccnc4)cc3)c2)nc1` [GW711782X], for which the potency estimated from few doses in the experiment with ACVR1B is 245 nM; in the experiment on GAK (setting [1]), 1350 nM; in the experiment on NQO2, 71.1 nM; with PRKD2 (setting [1]), 2160 nM; in the experiment on RIPK2, 801 nM; with TGFBR1 it was 82 nM. In addition, the potency estimated from few doses was 719 nM in the experiment on TGFBR2 and 873 nM in the experiment on TNIK (setting [1]).

Turning to `O=C(c1ccc(-c2cc(-c3c[nH]nc3-c3ccccn3)ccn2)cc1)N1CCOCC1` [GW812171X], the potency estimated from few doses in the experiment on ACVR1B was 119 nM; in the experiment with TGFBR1 it was 67.6 nM.

For the molecule `Cl.Cl.NCC(NC(=O)c1cc(-c2cccnc2)c(-c2ccnc3[nH]ccc23)s1)c1ccccc1.NCC(NC(=O)c1cc(-c2cccnc2)c(-c2ccnc3[nH]ccc23)s1)c1ccccc1` (stereo not shown) [GSK1323434A], the potency estimated from few doses was 1740 nM in the experiment on ACVR2B; 1690 nM in the experiment on ADCK3; 2290 nM in the experiment with AKT2; 1790 nM with CDC42BPB; 1340 nM with CDC42BPG; 2200 nM with CDK13. Besides, the potency estimated from few doses in the experiment on CDKL5 is 1730 nM; with CIT it was 344 nM; with CSNK1A1, 1620 nM; in the experiment on CSNK1D (CATDS: 5.2512295854069302E-2) it was 1030 nM; with CSNK1E (CATDS: 4.5718432207302401E-2), 1410 nM; with GAK (compound concentrations: 100 nM and 1000 nM (sheet 'Samples'), CATDS: 5.0119839441511702E-2), 1140 nM. The potency estimated from few doses with MAP3K12 was 1580 nM; with MAP3K4, 1940 nM; in the experiment on MTOR, 653 nM; in the experiment with PIK3CA, 161 nM; with PRKCD (CATDS: 3.8004287822733102E-2) it was 2350 nM; in the experiment on ROCK1, 354 nM. For the same molecule, the figures for the potency estimated from few doses in the experiment with ROCK2 and in the experiment on TESK1 were 364 nM and 1350 nM, respectively.
